Screening results: PubChem BioAssay, several laboratories
GAA850 FXN act – frataxin GAA850 promoter activation. HEK293 lucGAA850 FXN promoter luciferase reporter, 24 h; percent of 10 µM SAHA response. 360,000 tested, 0.56% active. AID 540364. activation, % at 6 µM;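 active = activation above the average of all compounds screened plus 3 SD, cutoff fixed separately per campaign, cut at about 7.5% in these data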
HSF1 activator – increases HSF-1 driven luciferase reporter signal; NIH3T3-HGL HSF-1 luciferase reporter, MG132, 8 h; 100% = twice DMSO control signal; 300,000 tested, 1.7% active; activation, % at 9 µM;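 active = mean replicate activation of at least 50% with a set share of replicates each reaching 50%; inconclusive = only one of those two conditions met; inactive = mean below 50% and too few replicates reaching it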
HSF1 inh – HSF1 inhibition; NIH3T3-HGL HSE-luciferase, MG132-induced, luminescence 8 h; stronger effect = lower value; activity change, negative = inhibition, % at 7.5 µM (by protocol); 300,000 tested, 0.77% active;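 active = more than half of replicate wells show activity change below -50%, luminescence cut by over half; inconclusive = some wells, but at most half, below -50%; inactive = no replicate well below -50%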;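 note: luciferase reports HSF-1 transcriptional activity via heat shock element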
AHR act – activates the human aryl hydrocarbon receptor; P35869; AHR-responsive luciferase reporter cells, luminescence; activation, % at 5 µM; 320,000 tested, 2.5% active; AID 2796; in the data active = activation above about 47%
DAX1 inh – inhibitors of human orphan nuclear receptor DAX1 (NR0B1); P51843; HEK293 Gal4-DAX1 luciferase reporter, luminescence; inhibition, % at 6.75 µM; 340,000 tested, 0.99% active; AID 504766;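 active = inhibition above the mean over all tested compounds plus 3 SD, cut at about 4.2% in these data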;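 note: inhibition shows as a rise in luminescence from relieved DAX1 repression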
Target sequence (P51843 207-470 limits assumed): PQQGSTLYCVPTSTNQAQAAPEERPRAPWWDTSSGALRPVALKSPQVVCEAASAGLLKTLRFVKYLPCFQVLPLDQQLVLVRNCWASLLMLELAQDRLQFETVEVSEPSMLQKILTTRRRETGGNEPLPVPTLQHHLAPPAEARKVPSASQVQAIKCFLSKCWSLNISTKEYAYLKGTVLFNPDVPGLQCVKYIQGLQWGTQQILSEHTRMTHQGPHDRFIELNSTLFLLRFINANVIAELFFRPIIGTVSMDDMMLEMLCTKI
AHR act cf – human AHR activation, confirmation; activation, % at 9 µM; shares compounds with AHR act; human cells, AHR-responsive luciferase reporter, luminescence; 2,300 tested, 87% active; in the data active = activation above about 49%;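 note: HepG2 hepatoma cells carrying a DRE-driven firefly luciferase reporter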
PXR act counter – activates human PXR in AHR activator counter-screen; shares compounds with AHR act; cell-based PXR reporter, luciferase luminescence; activation, % at 11.6 µM; 2,300 tested, 88% active; AID 434939; in the data active = activation above about 11%;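 note: human hepatoma DPX-2 cells expressing full-length human PXR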
Numbers stand for hits; 0 = inactive; ? = inconclusive; - = no result given. The list is not random: actives were taken first. Their share in the collection is about 5.4%.

SMILES | GAA850 FXN act | HSF1 activator | HSF1 inh | AHR act | DAX1 inh | AHR act cf | PXR act counter
COC(=O)c1cc2c([nH]c1=O)CCCC2=O | 0 | - | - | - | 0 | - | -
CCn1c(SCC(=O)N/N=C/c2ccc(OC)c(OC)c2)nc2ccccc21 | 0 | - | - | 0 | 0 | - | -
NC1=NN=C(c2ccc3c(c2)OCCO3)CS1 | 0 | 0 | 0 | 87 | 0 | 0 | 0
C=CCSc1n[nH]c(-c2ccc(OCCC)cc2)n1 | 0 | 0 | 0 | 0 | 0 | - | -
COc1ccc(CNC(=O)CSc2nc(SC)ns2)cc1 | 0 | 0 | 0 | 0 | 0 | - | -
CCCC(C)C(=O)Nc1nc(C)c(-c2csc(Nc3ccccc3OC)n2)s1 (stereo unspecified) | 0 | 0 | 0 | 124 | 0 | 72 | 62
Brc1ccc(-c2nc(-c3ccccc3)no2)o1 | 0 | 0 | 0 | 124 | 0 | 148 | 19
Cc1ccc(C(=O)NCC(=O)Nc2ccc3c(c2)CCC3)cc1C | 0 | - | - | - | 0 | - | -
Cc1ccccc1NS(=O)(=O)c1cc(C(=O)Nc2cccnc2)ccc1C | 0 | 0 | 0 | 83 | 0 | 70 | 104
CCc1ccc(C(=O)CN(C#N)c2nc(C)cc(C)n2)cc1 | 0 | 0 | 0 | 85 | 0 | 63 | 19
O=C(Nc1cccc(Cl)c1)c1nc[nH]c1C(=O)NCCCCNC(=O)c1[nH]cnc1C(=O)Nc1cccc(Cl)c1 | 0 | - | - | 0 | 0 | - | -
Cc1nc(CSc2ccc(Br)cc2)cs1 | 0 | 0 | 0 | 0 | 0 | - | -
CC(C)(C)c1ccccc1NC(=O)CN1C(=O)NC2(CCCCCC2)C1=O | 0 | - | - | 0 | 0 | - | -
COc1ccccc1C(=O)NC(=S)NNC(=O)c1sc2ccccc2c1Cl | 0 | 0 | 0 | 0 | 0 | - | -
O=C(CC1Nc2cccc3cccc(c23)NC1=O)Nc1ccc(F)cc1 (stereo unspecified) | 0 | 0 | 0 | 98 | 0 | 104 | 92
CC(C)(C)OC(=O)N1CCN(C(=O)c2[nH]cnc2C(=O)NCc2ccccc2)CC1 | 0 | - | - | 0 | 0 | - | -
C/C(=N\Nc1cc(N2CCOCC2)ncn1)c1ccccc1 | 0 | 0 | 0 | 89 | 0 | 0 | 50
COc1ccc(NC(=O)c2ccco2)cc1NC(=O)c1ccccc1F | 0 | 0 | 0 | 87 | 0 | 95 | 12
O=C(NNC(=O)C1CC=CCC1)c1ccccc1O (stereo unspecified) | 0 | 0 | 0 | 0 | 0 | - | -
CCn1nc(C(=O)NCc2nnc3ccccn23)c2ccccc2c1=O | 0 | - | - | - | 0 | - | -
COc1ccc(NC(=O)CSc2nnc3c4c(nc(-c5ccccc5)n23)CC(C)(C)OC4)cc1 | 0 | 0 | 0 | 109 | 0 | 0 | 25
c1ccc(-c2nc3cc4ccccc4cc3[nH]2)nc1 | 0 | 0 | 0 | 114 | 0 | 0 | 23
O=C1C=C(/C=C/C2C=CC=CC2)C[C@@H](c2ccc(Cl)cc2)C1 (stereo partly specified) | 0 | - | - | 0 | 0 | - | -
CCNC(=S)Nc1cccc(NC(=O)c2ccccc2O)c1 | 0 | 0 | 0 | 86 | 0 | 124 | 14
NC(=O)c1c(NC(=O)c2cccnc2Cl)sc2c1CCCC2 | 0 | 0 | 0 | 103 | 0 | 0 | 0
SMILES | GAA850 FXN act | HSF1 activator | HSF1 inh | AHR act | DAX1 inh | AHR act cf | PXR act counter
CN1C2C=C3C(C#N)=C(N)C(C#N)(C#N)C(c4ccc(Br)cc4)C3C1CC2 (stereo unspecified) | 0 | 0 | 0 | 110 | 0 | 79 | 107
CNC(=O)COC(=O)[C@@H](Nc1ccc(S(=O)(=O)N2CCOCC2)cc1[N+](=O)[O-])C(C)C | 0 | 0 | 0 | 0 | 0 | - | -
O=C(CSc1nc2ccccc2s1)NCc1ccc2c(c1)OCO2 | 0 | 0 | 0 | 80 | 0 | 106 | 42
N#CC1=C(N)Oc2n[nH]c(-c3ccc(F)cc3)c2C1c1cccc(OC(=O)N2CCOCC2)c1 (stereo unspecified) | 0 | 0 | 0 | 106 | 0 | 115 | 32
O=C(Nc1ccc(-c2nc3cccnc3s2)cc1)c1ccc(Cl)nc1 | 0 | 0 | 0 | 86 | 0 | 0 | 11
COc1ccc(NC2CCCN(C(=O)CCC(=O)c3ccc(F)cc3)C2)cc1 (stereo unspecified) | 0 | 0 | 0 | 0 | 0 | - | -
COc1ccc(NC(=O)C(OC)c2ccccc2)cc1Cl (stereo unspecified) | 0 | 0 | 0 | 0 | 0 | - | -
COc1ccc(N(CCCN2C(=O)c3cccc4cccc(c34)C2=O)C(=O)c2cccs2)cc1 | 0 | 0 | 0 | 100 | 0 | 140 | 93
CCN1CCN(c2cc(C)c3cc(NC(=O)c4cccnc4Cl)ccc3n2)CC1 | 0 | 0 | 0 | 0 | 0 | - | -
